Source: PubChem BioAssay (National Center for Advancing Translational Sciences (NCATS))
Rows were chosen to be rich in hits. Some 2.1% of all compounds tested hit in one or more screens of this group.
TDP43 rescue = qHTS of TDP-43 Inhibitors | TDP-43 expressing yeast growth rescue, BacTiter-Glo, 24 h | Potency, µM (titrated, usually from 46.1 µM), most hits filed as activators | 410,000 tested, 1.8% active | AID 652104, 2013; also: nearly all actives have a fitted effect of over 50% in size
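In this qHTS, compounds that restore growth of yeast expressing TDP-43 appear as activators. Cells (OD600=0.02, galactose medium, raffinose-pregrown) are incubated with compound 24 hr at 30 deg C and growth is quantified by BacTiter-Glo.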
FUS suppressor = qHTS for Suppressors of FUS Proteinopathy: Primary screen using FUS-linked yeast assay | Potency, µM (titrated, usually from 76.6 µM), usual class: activators | S. cerevisiae FUS-expressing, growth rescue, OD600, 24 h | 390,000 tested, 0.24% active; also: nearly all actives have a fitted effect of over 55% in size
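Steps: raffinose overnight preculture; dilution to OD 0.005 in 2% galactose minimal medium; compound addition (concentration series); 24hr at 30C, 99% humidity; absorbance read at 600 nm.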
Abeta rescue = qHTS for compounds that reverse cellular toxicity of Amyloid beta (A-beta) peptide in yeast: Primary Screen; yeast expressing A-beta42, growth rescue, OD600, 48 h; response scale: 0% DMSO, 100% iron-clioquinol control; Potency, µM (doses to about 46.1 µM), hits mostly activators; 410,000 tested, 0.063% active; also: nearly all actives have a fitted effect of over 55% in size
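Growth rescue measured by 600 nm absorbance after 48 h yeast culture at 30 C with compound. Values normalized between DMSO and an equimolar ferric chloride plus clioquinol control.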
aSyn rescue = qHTS of alpha-syn Inhibitors; Yeast expressing alpha-synuclein, growth rescue, BacTiter-Glo, 24 h; Potency, µM (top dose mostly 46.1 µM), most hits filed as activators; 370,000 tested, 0.14% active; also: nearly all actives have a fitted effect of over 65% in size
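Galactose-induced alpha-syn yeast (OD600=0.02, raffinose-pregrown) + pinned cpd, 24 hr, 30 deg C; growth by BacTiter-Glo luminescence. Growth restoration scores as activation.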
A number is an active result; - = inactive; ? = inconclusive; . = not tested or not shown; [ ] = dose if it differs, or a comment. Calls follow the shape of the dose curve; as a rule, active = well fitted curve in the direction sought with a large enough effect; inconclusive = small, poorly fitted or top-dose-only effect, or another doubt; inactive = no such curve, though single readings can be large; an effect the other way counts as inactive or inconclusive.

SMILES	TDP43 rescue	FUS suppressor	Abeta rescue	aSyn rescue
O=C(N/N=C/C(Cl)=C/c1ccccc1)c1ccccn1	10µM	-	-	-
CN(C)S(=O)(=O)c1cccc(C(=O)N/N=C\c2ccnc3ccccc23)c1	.	-	.	.
CCC(=O)Oc1c(Sc2ccc(C)cc2)c(C)nn1-c1ccccc1	-	-	-	.
Cc1ccc(NS(=O)(=O)c2ccc(-c3cc(C)no3)cc2)c(Br)c1	22µM	-	-	.
CCOC(=O)c1c(NC(=O)Cc2ccccc2)sc2c1CCN(C)C2	-	-	-	-
O=C(NCCc1csc(-c2ccc(C(F)(F)F)cc2)n1)c1cccs1	22.4µM	?	-	-
CCN(C(=O)c1cc2c(=O)n3ccccc3nc2s1)C1CCCCC1	18µM	-	-	-
C[C@H]1[C@@H](N(C)CC2CCCCC2)CC[C@@]23CCCN2C(=O)CCC[C@@H]13	.	-	.	.
Cc1nc(Nc2ccccc2O)c2oc3ccccc3c2n1	-	-	-	-
O=C(/C=C/c1ccco1)OCn1nnc2ccccc2c1=O	?	-	-	-
CN(C)c1cccc(/C=C2\CC3(OC(=O)c4cccc(F)c4)CCCN2C3)c1 (stereo unspecified)	.	-	.	.
CC(C)c1nnc(NC(=O)c2nc(S(=O)(=O)Cc3ccccc3)ncc2Cl)s1	8.91µM	-	-	-
COc1ccc(NC(=O)N2CCN(S(=O)(=O)c3ccc4c(ccn4C)c3)CC2)c(OC)c1	-	12.6µM	-	-
Cc1cc(NC(=O)/C=C\C(=O)O)c([N+](=O)[O-])cc1C	22µM	-	-	-
Cc1nc2c3cc(F)ccc3n(Cc3ccccc3F)c2s1	11µM	-	-	-
ICC[n+]1csc2ccccc21	.	.	.	-
O=c1oc(-c2ccc(O)c(O)c2)cc2cccc(O)c12	-	-	-	-
O=C(CCC1CCCCC1)Nc1ccccc1-c1ccccc1	14.1µM	-	-	-
CC(C)(C)c1cc(C(=O)Nc2ccc(F)cc2)n(Cc2ccc(F)cc2)n1	20µM	-	?	-
CCn1c(SC/C=C/c2ccccc2)nnc1-c1cccs1	-	-	-	-
O=c1[nH]c2cc3c(cc2cc1C(c1nnnn1Cc1ccccc1)N1CCN2CCCC2C1)OCCO3 (stereo unspecified)	-	18µM	-	-
CCc1ccc(NC2CC(=O)N(CCc3ccc(OC)c(OC)c3)C2=O)cc1 (stereo unspecified)	17.8µM	-	-	-
O=C(Nc1ncccc1O)c1cccc(S(=O)(=O)N2CCCc3ccccc32)c1	-	-	-	-
CSc1nc(C)c(Oc2ccccc2)c(=O)n1C	-	-	-	-
CC(OC(=O)c1cc(-c2cccnc2)nc2ccccc12)C(=O)Nc1ccc2ccccc2c1 (stereo unspecified)	-	5.62µM	-	-
SMILES	TDP43 rescue	FUS suppressor	Abeta rescue	aSyn rescue
COc1ccc2sc(-c3ccccc3OC)c(-c3ccc(O)cc3)c2c1	-	?	-	-
CCCn1c(=O)c2sccc2n2c(CCCC(=O)N3CCN(c4ccccc4)CC3)nnc12	-	-	-	.
CCOC(=O)C1=NN(C(=O)c2ccc(C)cc2)C(O)(c2ccc(Cl)cc2)C1 (stereo unspecified)	13µM	?	-	?
O=c1c2ccccc2sn1-c1ccc(S(=O)(=O)N2CCOCC2)cc1	.	.	.	-
S=c1[nH]nc(-c2cc(-c3ccccc3)n[nH]2)n1/N=C/c1cccc2ccccc12	.	-	.	.
COc1ccc(NC(=O)COC(=O)/C=C/c2cccs2)c(OC)c1	-	-	-	-
CC1(c2cc([N+](=O)[O-])cc([N+](=O)[O-])c2)CC(C)(C)N(C(=O)c2ccccc2)c2ccccc21 (stereo unspecified)	25µM	-	-	-
COc1cc(NC(=O)CSc2nnc3c4ccccc4n(C)c3n2)cc(OC)c1OC	.	.	.	-
Cc1cccc(Oc2cnn(C(C)(C)C)c(=O)c2Cl)c1	10µM	-	-	-
N/C(=N\OC(=O)CC1CCCCC1)c1cccc([N+](=O)[O-])c1	?	-	-	-
COc1ccc(NC(=S)N2CCC3CC2c2c(Cl)cccc23)c(OC)c1 (stereo unspecified)	14.1µM	-	-	-
COc1ccccc1CNC(=O)C(C)n1c(=O)cc(-c2ccccc2)c2c(C)nn(C)c21 (stereo unspecified)	16µM	?	-	.
O=c1[nH]c(=S)[nH]c2n[nH]nc12	.	.	.	-
Cc1ccccc1CS(=O)(=O)c1ncc(Cl)c(C(=O)Nc2nnc(C(C)C)s2)n1	11.2µM	-	-	.
Cc1ccc(/C=C2\SC(N3CCCCC3)=NC2=O)cc1	10µM	-	-	-
O=C(O)c1cccc2c1C(=O)N(CC1CCCO1)C2 (stereo unspecified)	-[9.22 µM]	-	-	-
COc1ccc2c(c1)c1c(c(=O)n(-c3cc(Cl)ccc3C)c(=O)n1Cc1ccc(F)cc1)n2C	-	-	-	.
O=C(O)C1C2C=CC(C2)C1C(=O)NCc1ccc2c(c1)OCO2 (stereo unspecified)	-	-	-	-
CC(C)(C)C1CCC(C(=O)OCC(=O)c2ccc[nH]2)CC1 (stereo unspecified)	18µM	-	-	-
CCOC(=O)/C(=N\Nc1cccc(Cl)c1)Sc1nnc(-c2ccc(OC)cc2)n1C	31.6µM	.	-	-
COc1ccccc1-c1cc(C(F)(F)F)nc(N2CCOCC2)n1	22.4µM	-	-	-
CC(C)(C)c1ccc(OCCC(=O)OCC(=O)NC2CC2)cc1	12.6µM	-	-	?
Cc1ccccc1Nc1cc(C(=O)NCCc2ccc(Cl)cc2)c2ccccc2n1	18µM	-	-	.
CSc1nc(-c2ccccc2F)c(C#N)c(=O)n1C	20µM	-	-	-
CCc1ccc(N=c2c([N+](=O)[O-])nn(-c3ccccc3)n2O)cc1	12.6µM	-	?	-
SMILES	TDP43 rescue	FUS suppressor	Abeta rescue	aSyn rescue
Nc1c2c(=O)oc(-c3ccccc3)cc2nn1-c1ccccc1	14µM	-	-	-
CCOc1nc(OCC)nc(N2CCC(C)CC2)n1	-	-	-	-
Cc1ccc(Cn2cc(COC(=O)NCC(C)C)nn2)cc1	.	-	.	.
O=C1[C@@H]2CSC(c3ccc(Cl)cc3)N2C(=O)N1c1ccccc1 (stereo partly specified)	35µM	-	-	.
CCCn1c(C)cc(C(=O)COc2ccc(-c3nnco3)cc2)c1C	28µM	-	-	-
COC(=O)[C@]12C[C@H](CC(=O)NCCCN3CCCC3=O)C(=O)N(CCC3=CCCCC3)C1=C[C@H](C(C)C)O[C@@H]2C1CC1	.	-	.	.
COc1ccc(CNC(=O)c2ccc3c(Cl)c4c(nc3c2)CCCC4)c(OC)c1	20µM	-	-	.
CCc1cc2c(SCC(=O)NC3CC3)ncnc2s1	-	.	-	-
Cc1ccccc1OCC(=O)Nc1ccc(N2CCN(C(=O)c3ccco3)CC2)cc1	15.8µM	-	?	-
O=C(O)c1ccc(N2C(=O)CSC2=S)cc1	?	-	-	10µM
O=C(c1cccs1)N1CCN(c2cc(Cl)ccc2Cl)CC1	22µM	-	-	-
COc1ccc(CNC(=O)CSCc2cnn(-c3ccccc3)c2-n2cccc2)cc1	?	-	-	-
O=c1onc(-c2ccccc2)n1Cc1ccc([N+](=O)[O-])cc1	8.9µM	-	-	-
Cc1[nH]n(-c2ccccc2)c(=O)c1/C=N/O	-	-	-	-
